Experimental data as given in publication PMC5540273 (PLoS ONE, 2017).
Like-named read-outs stand apart in the source and are kept apart here.

What was measured:
TAOK2 = settings: concentration: 1 μM, replicates: in singlicate; n = 1
TAOK3 = settings: concentration: 1 μM, replicates: in singlicate; n = 1
TBK1 = settings: concentration: 1 μM, replicates: in singlicate; n = 1
TEC = settings: concentration: 1 μM, replicates: in singlicate; n = 1
TESK1 = settings: concentration: 1 μM, replicates: in singlicate; n = 1
TGFBR1 = settings: n = 1
TGFBR2 = settings: concentration: 1 μM, replicates: in singlicate; n = 1
TIE1 = settings: concentration: 1 μM, replicates: in singlicate; n = 1
TIE2 = test system: T1, TIE2; settings: concentration: 1 μM, replicates: in singlicate; n = 1
T1 construct: gene TEK

TLK1 = settings: concentration: 1 μM, replicates: in singlicate; n = 1
[1] = concentration: 1 μM, replicates: in singlicate
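Further: KINOMEscan kinase panel screen.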

| Structure (SMILES) | %Inh (TAOK2) | %Inh (TAOK3) | %Inh (TBK1) | %Inh (TEC) | %Inh (TESK1) | %Inh (TGFBR1; [1]) | %Inh (TGFBR2) | %Inh (TIE1) | %Inh (TIE2) | %Inh (TLK1) | %Inh (TGFBR1; 1 µM) |
| --- | --- | --- | --- | --- | --- | --- | --- | --- | --- | --- | --- |
| Cc1c(Cn2c(C)nn3c(=O)cc(N4CCOC(C)C4)nc23)cccc1C(F)(F)F (centres unmarked) [GSK2344444] | 0% | 0% | 0% | 0% | 0% | 0% | 0% | 7% | 0% | 0% | – |
| N#Cc1c(N2CCOCC2)sc(-c2ccn[nH]2)c1-c1ccc(Cl)cc1 | 0% | 0% | 12% | 12% | 0% | 19% | 0% | 0% | 5% | 11% | – |
| CC(=O)Nc1ccc(COc2ccc(Nc3ccnc4cc(-c5ccccn5)ccc34)cc2)cc1.Cl [GW440148] | 0% | 0% | 21% | 0% | 9% | 8% | 28% | 26% | 6% | 38% | – |
| CCc1nc(-c2cccc(C)c2)c(-c2ccnc(NCc3ccccc3)c2)s1 | 0% | 0% | 13% | 9% | 0% | 2% | 0% | 13% | 0% | 22% | – |
| Nc1nccc(-c2c(-c3ccc(F)cc3)ncn2C2CCN(CC(F)(F)F)CC2)n1 [SB-236560] | 0% | 0% | 0% | 8% | 0% | 32% | 6% | 25% | 0% | 11% | – |
| NS(=O)(=O)c1cccc(-c2ccc3ncc(N4CCOCC4)nc3c2)c1 [GSK1535721] | 0% | 4% | 17% | 18% | 0% | 6% | 0% | 0% | 0% | 9% | – |
| Fc1ccc(-c2ncn(CCCN3CCOCC3)c2-c2ccccn2)cc1 [SB-211742] | 5% | 0% | 21% | 0% | 0% | 52% | 6% | 0% | 27% | 0% | – |
| O=C1NC(=O)C(N2CCc3ccccc32)=C1c1cccc(Cl)c1 [SB-408010] | 0% | 0% | 0% | 0% | 30% | 0% | 1% | 0% | 12% | 10% | – |
| N#Cc1ccc(-c2cc(-c3c[nH]nc3-c3ccccn3)ccn2)cc1 [GW693028] | 0% | 0% | 6% | 44% | 23% | – | 83% | 0% | 0% | 0% | 87% |
| O=C(NOCC1CC1)c1ccc(F)c(F)c1Nc1ccc(I)cc1Cl | 0% | 0% | 0% | 0% | 4% | 0% | 0% | 0% | 0% | 3% | – |
| CCc1ccnc(/C=C/c2n[nH]c3cc(Sc4ccccc4C(=O)NC)ccc23)c1 | 100% | 0% | 0% | 3% | 8% | 0% | 0% | 48% | 8% | 0% | – |
| COc1ccc(Nc2nccc(N3CCC(NC(=O)Nc4cc(C)ccc4C)C3)n2)cc1 (centres unmarked) [GSK1379741] | 0% | 0% | 0% | 20% | 14% | 0% | 0% | 0% | 0% | 0% | – |
| COc1ccc(Nc2nccc(N3CCC(NC(=O)Nc4cccc(C(C)=O)c4)C3)n2)cc1 (centres unmarked) [GSK1379731] | 0% | 0% | 0% | 0% | 30% | 0% | 0% | 0% | 0% | 0% | – |
| NCC(NC(=O)c1cc(-c2cn[nH]c2)c(-c2ccnc3[nH]ccc23)s1)c1ccccc1.O=C(O)C(F)(F)F.O=C(O)C(F)(F)F (centres unmarked) [GSK1325775] | 40% | 40% | 20% | 1% | 18% | 4% | 0% | 6% | 0% | 5% | – |
| COc1cc(Nc2nccc(N3CCC(NC(=O)c4cccc(NC(C)=O)c4)C3)n2)cc(OC)c1OC (centres unmarked) [GSK1379754] | 0% | 0% | 17% | 0% | 15% | 0% | 0% | 61% | 0% | 0% | – |
| O=C(c1ccc(-c2cc(-c3c[nH]nc3-c3ccccn3)ccn2)cc1)N1CCOCC1 [GW812171] | 33% | 2% | 31% | 16% | 11% | – | 11% | 0% | 1% | 0% | 90.7% |
| Fc1ccc(-c2nn3c(OCC(F)(F)F)cccc3c2-c2ccncc2)cc1 [GW514784] | 0% | 0% | 0% | 0% | 13% | 39% | 55% | 0% | 0% | 0% | – |
